Source: PubChem (The Scripps Research Institute Molecular Screening Center)
KLK7 zymogen act = proKLK7 zymogen activators, primary screen, biochemical, fluorescence intensity. Kallikrein-7 (Homo sapiens), P49862. purified proKLK7, EDANS-DABCYL substrate fluorescence; 100% is mature enzyme control, 0% vehicle. activation, % at 7 µM. 370,000 tested, 0.9% active;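 active = activation above the mean of all tested compounds plus 3 SD, computed per campaign excluding outliers beyond control limits, cut at about 13% in these data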
PLC-beta3 inh = human PLC-beta3 inhibitors, primary screen, biochemical, fluorescence; 1-phosphatidylinositol 4,5-bisphosphate phosphodiesterase beta-3 (Homo sapiens), Q01970; Purified PLC-beta3, fluorogenic substrate; inhibition, % at 12.2 µM; 370,000 tested, 0.18% active; in the data active = inhibition above about 11%;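 note: 0% = median of compound wells on plate and 100% = full blocker control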
ADAM10 inh = human ADAM10 inhibitors, primary screen, biochemical, QFRET, HTS. inhibition, % at 7 µM. Disintegrin and metalloproteinase domain-containing protein 10 (Homo sapiens), O14672. recombinant ADAM10, EDANS/DABCYL FRET peptide cleavage, 3 h. AID 720582, 2013. 370,000 tested, 0.62% active;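 active = inhibition above a per-campaign cutoff equal to the mean of compounds falling between control-based bounds plus 3 SD, cut at about 20% in these data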;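 note: 0% = DMSO wells while the 100% control is not disclosed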
PLC-gamma1 inh = PLC-gamma1 enzyme inhibitors, primary screen, biochemical, fluorescence, purified enzyme; 1-phosphatidylinositol 4,5-bisphosphate phosphodiesterase gamma-1 (Homo sapiens), P19174; 370,000 tested, 0.84% active; inhibition, % at 12.2 µM; fluorogenic substrate; in the data active = inhibition above about 9.5%
ADAM17 inh = ADAM17 inhibitors, primary screen, biochemical, QFRET; Disintegrin and metalloproteinase domain-containing protein 17 (Homo sapiens), P78536; recombinant ADAM17, EDANS/DABCYL FRET peptide cleavage; inhibition, % at 6.95 µM; 370,000 tested, 0.83% active;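 active = inhibition above the mean of compounds lying between control limits plus 3 SD, set per campaign, cut at about 8.5% in these data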;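 note: 0% = DMSO-only wells as the low control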
KLK7 act conf = proKLK7 zymogen activators, confirmation, biochemical, fluorescence intensity, triplicate; shares compounds with KLK7 zymogen act; purified proKLK7, EDANS-DABCYL substrate fluorescence; scaled: vehicle 0, mature enzyme 100; activation, % at 7 µM; 3,200 tested, 68% active;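 active = activation, as change over the incubation, above the mean of all tested compounds plus 3 SD, cut at about 13% in these data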
EDANS-DABCYL int = EDANS-DABCYL substrate optical interference, artefact control for kallikrein-7 zymogen activator project, biochemical, fluorescence intensity, high throughput; shares compounds with KLK7 zymogen act; no enzyme, 4 h; solvent 0%, active enzyme control 100%; 3,200 tested, 80% active; activation, % at 7 µM;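 active = activation above the all-compound mean plus 3 SD, ignoring values outside control-based bounds, cut at about 4.8% in these data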;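 note: value is the 4 h activation minus the activation read at time zero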
K7 EDANS ctr = counter-screen for kallikrein-7 activators: EDANS-DABCYL interference, dose response; 250 tested, 20% active; EDANS-DABCYL peptide fluorescence interference, no enzyme; EC50, µM; AID 720493; shares compounds with KLK7 zymogen act;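 active = compounds that raise the fluorescence signal in this interference counterscreen, with EC50 at or below 10 µM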;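 note: intact quenched peptide substrate alone read at 355 nm excitation and 520 nm emission; signal is fluorescence gain from T0 to T4 after four hours at room temperature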
* = called active by the depositor; i = inactive; nt = not tested or not shown. Compounds with a hit are over-represented: about 2.9% of the library has one in this group of screens.

SMILES	KLK7 zymogen act	PLC-beta3 inh	ADAM10 inh	PLC-gamma1 inh	ADAM17 inh	KLK7 act conf	EDANS-DABCYL int	others
O=C(OCC(=O)N1CCN(C(=O)COC(=O)c2ccccc2NCCO)CC1)c1ccccc1NCCO	57*	i	i	i	i	-30	-31
Cc1ccc(OCCn2c(CCCO)nc3ccccc32)cc1	0	7	1	0	2	nt	nt
CC(C)C(=O)NS(=O)(=O)c1ccc(NS(C)(=O)=O)cc1	0	-7	9	0	-2	nt	nt
COc1ccc2nc(NC(=O)C3CCN(S(=O)(=O)c4cccs4)CC3)sc2c1	1	0	7	1	4	nt	nt
Cc1cccc(NC(=S)N=Nc2c(O)n(CN3CCOCC3)c3ccccc23)c1C	0	4	3	7	6	nt	nt
O=C(Nc1ccc(-c2cn3ccsc3n2)cc1)c1ccc(F)c(S(=O)(=O)N2CCOCC2)c1	18*	-3	-11	-2	-8	-1	6.1*
Cc1ccc2nc(-c3ccccc3N)[nH]c2c1	68*	i	i	i	i	4	3
CNc1cncc(-c2cnn(CC(C)C)c2)n1	33*	i	i	-424	i	72*	64*
COc1ccc(OCC(=O)Nc2ccc(NC(=O)c3cccs3)c(OC)c2)cc1	0	-5	-6	4	0	nt	nt
COC1CCN(C(=O)c2cc(COc3ccc(-n4cncn4)cc3)on2)CC1	0	-4	-1	0	1	nt	nt
COc1ccc2oc(=O)c(C(=O)N3CCN(C(=O)c4ccco4)CC3)cc2c1	26*	i	i	i	-310	27*	30*
Cc1ccc(-c2cc(C(=O)O)c3cc(Br)ccc3n2)s1	14*	-350	i	-248	-208	22*	26*
CC(C)[C@H](NC(N)=O)C(=O)NCCc1ccc(Cl)cc1Cl	0	0	-4	-1	-2	nt	nt
CCCCN(CC)CCCNC(=O)c1cc2cc3ccc(OC)cc3nc2o1	63*	i	i	i	i	58*	72*
O=C(CSc1nc(C(F)(F)F)cc(=O)[nH]1)N1CCCCCC1	0	-6	-1	0	-9	nt	nt
Cc1cc(=O)[nH]c(SCC(=O)NC2CCCCCC2)n1	0	-7	-18	1	-5	nt	nt
COC(=O)c1cc(=O)c2cccc(OC)c2[nH]1	196*	i	i	i	-320	77*	77*
COc1ccc(N2C(=O)CC(N3CCN(Cc4ccc5c(c4)OCO5)CC3)C2=O)cc1 (stereo not given)	53*	-3	-8	0	-5	0	0
Cc1ccc(NC(=O)CN2C(=O)S/C(=C\c3cc(C)n(C)c3C)C2=O)cc1	20*	-23	-2	-21	-1	7	0
CCCOc1ccc(N2C(=O)CC(N(O)c3ccccc3)C2=O)cc1 (stereo not given)	112*	0	1	0	-6	120*	125*
Cc1nnsc1-c1nc2ccccc2[nH]1	32*	i	i	i	-247	31*	45*
CCn1nc(C)cc1C(=O)Sc1cccc(Cl)c1	0	4	-3	1	-5	nt	nt
CCn1c(COc2ccc(Cl)cc2)nnc1SCc1ccc(C#N)cc1	0	2	7	7	3	nt	nt
O=C1c2ccccc2NC(c2cccc(O)c2)N1Cc1ccco1 (stereo not given)	27*	-414	i	-304	-364	29*	29*
Cc1cc(C)c2c(CN(C)Cc3ccccc3)cc(=O)oc2c1	1	-2	-8	1	3	nt	nt
SMILES	KLK7 zymogen act	PLC-beta3 inh	ADAM10 inh	PLC-gamma1 inh	ADAM17 inh	KLK7 act conf	EDANS-DABCYL int	others
Cc1cc2nc(CCN(Cc3cccnc3)C(=S)Nc3ccccc3)[nH]c2cc1C	0	-2	3	2	6	nt	nt
CCC1OC2(C)OC(=N)C1(C#N)C(C#N)(C#N)C2c1ccccc1 (stereo not given)	12	-499	i	-461	i	nt	nt
O=C1/C(=C\c2cccs2)N=C(c2cccs2)N1Nc1ccccc1	1	0	14	2	2	nt	nt
COc1ccc(C2Nc3ccccc3C(=O)N2Cc2ccco2)cc1COc1ccccc1C (stereo not given)	nt	-210	-260	-138	-86	nt	nt
O=C(Nc1nccs1)c1cc(N2CCOCC2)nc2ccccc12	18*	i	-27	i	-16	14*	12*
Fc1ccccc1CSc1ncnc2c1ncn2C1CCCO1 (stereo not given)	0	1	0	3	-4	nt	nt
CCOC(=O)N1CCN(C(=O)c2cc3c(=O)n(C)c4ccccc4c3n2C)CC1	0	-1	-12	-1	1	nt	nt
Nc1ccc2nc(-c3ccc(Cl)cc3)[nH]c2c1	66*	i	i	i	i	64*	66*
CCN(CC)Cc1c(O)ccc2c(=O)c(-c3ccccc3Cl)coc12	40*	i	i	i	-489	67*	62*
CSc1ccc(/C=C/C(=O)OCC(=O)NC2CCCC2)cc1	19*	-329	i	-239	-292	-2	4
NC(=O)c1ccc(NC(=O)COC(=O)CCSc2ccccc2)cc1	1	-6	-1	3	-1	nt	nt
CN1CCN(NC(=O)c2cc(-c3ccccn3)nc3ccccc23)CC1	0	-2	5	-4	0	nt	nt
COc1ccc(NS(=O)(=O)c2ccc(C)c(C(=O)NNC(=O)c3ccccc3O)c2)cc1	-1	-14	14	-5	-1	nt	nt
CNc1ccc2ncc(-c3cccc(C(=O)N(C)C)c3)n2n1	42*	i	i	i	i	40*	42*
Cc1occc1C(=O)NN=C1C2CC3CC(C2)CC1C3	1	3	5	5	1	nt	nt
COCCN(C(=O)COC(=O)c1ccccc1NCc1ccco1)c1c(N)n(Cc2ccccc2)c(=O)[nH]c1=O	-35	i	i	-383	i	nt	nt
CC(C)Cn1c(N)c(C(=O)COC(=O)c2ccncc2)c(=O)n(C)c1=O	0	0	-1	-3	-1	nt	nt
CCOC(=O)C(NC(=O)CC)(Nc1ccc(S(N)(=O)=O)cc1)C(F)(F)F (stereo not given)	0	-8	3	1	-3	nt	nt
Cc1ccc(NC(=O)Cc2c(F)cccc2Cl)cc1S(=O)(=O)N1CCOCC1	-1	5	-4	1	1	nt	nt
